Hits are enriched below; roughly 21% of the tested compounds scored in any of these assays.
IL1B secr inh – blocks inflammasome-driven IL-1 beta release | THP-1 LPS/ATP IL-1B secretion, AlphaLISA, 16 h; hits give low values | activity change, % at 57.5 µM | actives 4.7% (n = 360,000); in the data active means activity change below about -50%; inconclusive means mostly about -30% to -49%; further: on the % scale 0 is the no-effect control and ±100 the full control effect
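Secreted IL-1B measured by AlphaLISA bead assay after 16 h compound exposure of THP-1 cells; compounds (final up to 57.5 uM) added 1 h before LPS (250 ng/mL) and ATP (1.25 mM) stimulation; lower signal means less secretion.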
TDP1 cell noCPT – qHTS for Inhibitors of human tyrosyl-DNA phosphodiesterase 1 (TDP1): qHTS in cells in absence of CPT. actives 15% (n = 420,000). Potency, µM (doses to about 46.2 µM), without a hit: at the highest dose activity change, negative = growth inhibition, actives largely listed as inhibitors. DT40 Tdp1-/- hTDP1 cells, no CPT, ATP luminescence, 48 h. AID 686978, 2013; further: potency means the concentration at half of the fitted maximal effect; on the % scale 0 is the no-effect control and ±100 the full control effect; nearly all actives have a fitted effect of over 55% in size
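Growth of hTDP1-complemented DT40 Tdp1-knockout cells is measured by ATP luminescence after at least 48 hr compound exposure at 37 °C, with DMSO substituting for the 20 nM CPT used in the parallel screen.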
ClpP mod – qHTS Assay for Activators of ClpP | ATP-dependent Clp protease proteolytic subunit (Bacillus subtilis (strain 168)), P80244 | purified B. subtilis ClpP, FRET peptide cleavage, 20 min | Potency, µM (series often up to 57.5 µM), for inactives: top-dose activity change, negative = active | actives 1.9% (n = 340,000); active means well fitted falling curve with a large enough effect; inconclusive means small, poorly fitted or top-dose-only effect; inactive means no such curve, though single readings can be large or run the other way; further: potency means the concentration at half of the fitted maximal effect; the source files actives as falling curves though it sought activators and does not explain the sign; nearly all actives have a fitted effect of over 65% in size
Target sequence (P80244 whole entry, looked up): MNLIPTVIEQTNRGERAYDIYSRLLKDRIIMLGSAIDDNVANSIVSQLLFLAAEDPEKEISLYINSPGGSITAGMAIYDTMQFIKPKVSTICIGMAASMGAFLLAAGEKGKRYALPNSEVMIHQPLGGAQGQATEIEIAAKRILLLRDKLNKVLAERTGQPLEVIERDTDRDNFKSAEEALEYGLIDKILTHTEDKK
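ClpP 10 microg/mL final, pH 8 Tris/KCl buffer with BSA, glycerol, Tween-20; compound pinned in; FRET-FV substrate; RT 20 min; Ex320/Em430; ΔFRET vs ADEP 5.8 microM, DMSO, no enzyme.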
DRD3 antagonist – D3 dopamine receptor (human) antagonism. P35462. D3R cells, DiscoveRx beta-arrestin luminescence, antagonist mode; hits give low values. max response, negative = inhibition, %. actives 2.5% (n = 360,000). AID 652054; in the data active means max response below about -50%; inconclusive means no clear call, values can overlap the other calls; further: on the % scale 0 is the no-effect control and ±100 the full control effect
Target sequence (P35462 whole entry, looked up): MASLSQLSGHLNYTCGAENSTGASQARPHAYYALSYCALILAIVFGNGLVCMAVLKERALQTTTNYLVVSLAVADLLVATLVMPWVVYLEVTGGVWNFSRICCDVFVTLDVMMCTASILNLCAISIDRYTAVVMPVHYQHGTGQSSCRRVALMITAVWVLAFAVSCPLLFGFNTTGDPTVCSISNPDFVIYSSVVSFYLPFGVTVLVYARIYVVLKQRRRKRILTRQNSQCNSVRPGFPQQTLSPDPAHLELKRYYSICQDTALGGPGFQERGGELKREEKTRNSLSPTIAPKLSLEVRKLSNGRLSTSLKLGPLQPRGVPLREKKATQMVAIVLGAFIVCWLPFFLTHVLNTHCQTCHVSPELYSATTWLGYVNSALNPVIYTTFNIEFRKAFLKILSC
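Cells expressing the human receptor were seeded at 1500 cells/well, incubated overnight at 37 degrees C in 5% CO2, then exposed to library compounds with dopamine controls for 90 minutes at 37 degrees C before luminescent detection.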
D3 ag – agonists of human D3 dopamine receptor; P35462; D3R DiscoveRx beta-arrestin cells, luminescence, 90 min; max activation, %; actives 0.58% (n = 410,000); AID 652048; in the data active means max activation above about 30%; further: 0% is about no effect
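Agonist-mode cell screen: cells plated at 1500/well and incubated overnight at 37 °C, then exposed to library compounds for 90 min at 37 °C. Detection reagent was added for 30–60 min at room temperature, and luminescence was read.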
DT40 TDP1 CPT – growth inhibition of DT40 Tdp1-/-;hTDP1 cells with camptothecin (screen for TDP1 inhibitors); AID 686979; actives 12% (n = 420,000); chicken DT40 Tdp1-/-;hTDP1 cells + 20 nM CPT, ATP luminescence, 48 h; Potency, µM (highest dose often 46.2 µM), without a hit: top-dose activity change, negative = growth inhibition, most hits filed as inhibitors; further: potency means the concentration at half of the fitted maximal effect; on the % scale 0 is the no-effect control and ±100 the full control effect; nearly all actives have a fitted effect of over 55% in size
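Chicken DT40 Tdp1-/- cells stably complemented with human TDP1 were seeded at 400 cells/well in medium containing 20 nM camptothecin, exposed to pin-transferred compounds, and grown at 37 °C for at least 48 hr. Viability was read as ATP luminescence.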
* hit, by the source's call; ? = inconclusive; nt = not tested or not shown. Unless noted, the call rests on the fitted dose curve; in most records, active means well fitted inhibition curve with a large enough effect; inconclusive means small, poorly fitted or top-dose-only effect; inactive means flat fitted curve, though single readings scatter.

SMILES	IL1B secr inh	TDP1 cell noCPT	ClpP mod	DRD3 antagonist	D3 ag	DT40 TDP1 CPT
Cc1cccc(OCCSc2nc(N)cc(N)n2)c1	-27	21µM*	-6%	-5	2	?
Cc1cccc(NS(=O)(=O)c2ccc(C(=O)NCC(c3ccccc3)N(C)C)cc2)c1C (stereo unspecified)	-6	?	0%	-25	-20	16µM*
C[C@H]1CN([C@@H](C)CO)S(=O)(=O)c2ccc(Br)cc2O[C@@H]1CN(C)C(=O)Cc1cccnc1	11	5%	0%	31	-2	16%
O=C(NCC1CCCN(Cc2ccccc2F)C1)c1cccc(C(F)(F)F)c1 (stereo unspecified)	-11	4%	0%	?	-11	-28%
CCC(C)(C)C1CCC2(CC1)NC(=O)N(CC(=O)N(C)Cc1ccc(OC(F)F)cc1)C2=O (stereo unspecified)	-4	7.3µM*	nt	-11	6	-97%
Cc1cccc(C)c1NC(=O)CN(Cc1ccc(Br)cc1)S(=O)(=O)c1ccccc1	nt	15µM*	-12%	nt	-12	?
CCSc1nnc2ccc(-c3ccc(OC)c(OC)c3)nn12	-68*	23µM*	nt	-19	-10	?
COc1c(F)c(F)c(C(=O)Nc2cccc(Cl)c2N2CCOCC2)c(F)c1F	-3	21µM*	72%	0	11	15µM*
Cn1cnc([N+](=O)[O-])c1Oc1ccc2ccccc2c1	-103*	?	52%	-8	-6	8.2µM*
COc1cc(-c2noc(C3CC(=O)N(c4ccc5c(c4)OCCO5)C3)n2)cc(OC)c1OC (stereo unspecified)	nt	?	-2%	nt	0	?
S=C(NCCCN1CCOCC1)N1CCN(c2nc(-c3ccc(Cl)cc3)cs2)CC1	-70*	4.1µM*	0%	-9	-6	7.3µM*
Cc1ccc(-c2cc(Cc3ccccn3)c(=O)[nH]n2)cc1	-11	-14%	nt	-19	-16	-2%
CCCCCCN1C2=NCCN2c2ccccc21	-21	?	-1%	-17	1	?
Cc1ccc(C)c(NC(=O)C2CCCN(S(=O)(=O)c3c(C)nn(C)c3C)C2)c1 (stereo unspecified)	23	18µM*	nt	7	11	?
Cc1cc(C)c2sc(N(CCCN(C)C)C(=O)CN3C(=O)c4ccccc4C3=O)nc2c1	0	?	1%	1	-15	?
O=C(Nc1ccc(N2CCOCC2)cc1)C1CCN(C(=O)OCc2ccccc2)CC1	-12	-21%	-1%	-6	5	2%
CN(C)C(=S)N=Nc1[nH]c2ccccc2c1O	48	0.52µM*	1%	-29	-11	0.58µM*
Cc1cccc(NC(=O)CCc2c(C)nn(-c3ccc(N4CCOCC4)nn3)c2C)c1	-6	-27%	-2%	1	3	-29%
CCN(CC)S(=O)(=O)c1ccc2c(c1)c(=O)c(C(=O)N1CCN(c3cc(C)ccc3C)CC1)cn2C	nt	?	-1%	nt	-3	-18%
C[C@@H](c1ccccc1)N1C[C@@H](COCc2ccccc2)Oc2cc(N3CC[C@H](N(C)C)C3)ccc2S1(=O)=O	0	-14%	-4%	0	-2	-21%
COC(=O)c1ccc(C(=O)NC2CCSc3ccccc32)cc1 (stereo unspecified)	0	0%	0%	3	0	-6%
Cc1ccc(N(CC(=O)Nc2cccc(Cl)c2)S(=O)(=O)c2cccs2)cc1	nt	?	1%	nt	-10	?
CCOC(=O)c1ccc(-n2c(CN(CC)CC)nc3ccc([N+](=O)[O-])cc3c2=O)cc1	36	?	2%	-11	0	18µM*
CC(=O)Nc1ccc(C(=O)N2CCCCC2c2cc(C(=O)NCc3cccnc3)no2)cc1 (stereo unspecified)	-4	-2%	1%	23	9	-2%
COc1cccc(C#Cc2ccc3c(c2)O[C@H](CN(C)S(=O)(=O)c2ccccc2F)[C@H](C)CN([C@H](C)CO)S3(=O)=O)c1	1	?	?	7	5	-30%
SMILES	IL1B secr inh	TDP1 cell noCPT	ClpP mod	DRD3 antagonist	D3 ag	DT40 TDP1 CPT
CN1C2CCC1/C(=C\c1ccc(F)cc1)C(=O)/C2=C/c1ccc(F)cc1	-87*	16µM*	-3%	?	0	21µM*
O=C(Nc1cccc(-c2nnc(-c3ccccc3)o2)c1)c1ccc(Br)o1	-24	?	-25%	14	11	18µM*
C/C(=N/NC(=O)CCCOc1ccc(Cl)cc1Cl)c1ccc(C)o1	-9	-29%	0%	18	-8	24%
CN(C)S(=O)(=O)c1ccc(N2CCCC2)c(C(=O)NNC(=O)c2ccc(F)cc2)c1	-18	?	-1%	-3	0	-14%
O=C1N=c2ccccc2=C1c1c(O)[nH]c2c(C(F)(F)F)cccc12	-1	26µM*	14%	-1	2	21µM*
CCc1ccc(CNC(=O)CCCn2ccc3cc(S(=O)(=O)N4CCCC4)ccc32)cc1	nt	4.1µM*	-6%	nt	-5	4.6µM*
CCc1ccc(NC(=O)CC2C(=O)N(c3ccc(Cl)cc3)C(=O)N2C2CCCC2)cc1 (stereo unspecified)	nt	18µM*	4%	nt	-1	?
CCN(CC(=O)Nc1cc(C)on1)CC(=O)Nc1ccccc1C(F)(F)F	26	-2%	-10%	0	3	4%
CCOc1cc(C(=O)Nc2ccc(S(=O)(=O)Nc3cc(OC)nc(OC)n3)cc2)cc(OCC)c1OCC	nt	-25%	-1%	nt	-11	-14%
Cc1ccc(NC(=O)CN2C(=O)NC(Cc3c[nH]c4ccccc34)C2=O)cc1 (stereo unspecified)	-14	-29%	-3%	-15	-1	-8%
CCc1c(C)nc2ncnn2c1N1CCCC(C(=O)NCc2cccs2)C1 (stereo unspecified)	36	13µM*	0%	2	0	?
CCOc1ccccc1NC(=O)c1cc(-c2cc(OC)c(OC)c(OC)c2)nc2ccccc12	1	7.3µM*	nt	49	17	10µM*
COc1ccc(-n2c(C)nc3c(cnn3-c3ccc(C)c(C)c3)c2=O)cc1	-7	15µM*	-10%	?	-1	23µM*
O=C(O)C1=CC[C@@H](c2ccc(Cl)cc2)N(S(=O)(=O)c2ccc(Cl)cc2)C1	15	-18%	-4%	2	29	-9%
COc1ccc(C)cc1NC(=O)Nc1ccccc1OCc1cc(=O)n2ccccc2n1	nt	?	85%	nt	-2	?
COc1ccc(CNCCCSc2nnnn2-c2ccccc2)cc1	nt	?	1%	nt	-20	?
CC(C)(C)OC(=O)C1=CC[C@@H](c2ccc(Cl)c(Cl)c2)N(S(=O)(=O)c2ccc(F)cc2)[C@H]1c1cccc(F)c1	3	15µM*	1%	12	5	?
Cc1cc(S(=O)(=O)N2CCCCC2)ccc1OCC(=O)Nc1ccccc1	-13	?	-11%	-12	-6	?
Cc1ccc(SCCC(=O)Nc2ccc(Br)c(C)c2)cc1	-108*	6%	-6%	-6	3	7%

Bioassay records: PubChem, National Center for Advancing Translational Sciences (NCATS)
